CASP6 VEID inh: blocks human caspase-6 cleavage activity; hit rate 0.53% among 350,000; P55212; inhibition, % at 12.5 µM; purified caspase-6, Z-VEID-R110 cleavage fluorescence;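 active means mean inhibition across replicates at least about 35%, with every replicate also reaching that limit, limit read from the data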;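 further: 0% = median of neutral control wells and 100% = no fluorescence left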
SIRT5 inh: blocks human SIRT5 desuccinylation of peptide; Q9NXA8; Purified SirT5, succinyl-peptide AMC, trypsin-coupled fluorescence; inhibition, % at 15 µM; hit rate 1.1% among 330,000; AID 652115; in the data active means inhibition above about 15%
Target sequence (Q9NXA8 whole entry, looked up): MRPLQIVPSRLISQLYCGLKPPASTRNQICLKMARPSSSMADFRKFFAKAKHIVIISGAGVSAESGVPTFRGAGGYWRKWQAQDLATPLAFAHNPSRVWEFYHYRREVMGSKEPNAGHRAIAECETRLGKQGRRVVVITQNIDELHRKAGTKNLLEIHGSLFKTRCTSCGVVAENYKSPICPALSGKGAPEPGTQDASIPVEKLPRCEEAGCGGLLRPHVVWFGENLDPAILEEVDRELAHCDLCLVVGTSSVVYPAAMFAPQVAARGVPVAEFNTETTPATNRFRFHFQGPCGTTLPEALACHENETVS
ARNT TACC3 PPI: disruptors of human ARNT/TACC3 interaction. hit rate 0.66% among 390,000. inhibition, % at 9.99 µM. Q9Y6A5. AlphaScreen His-ARNT PAS-B/GST-TACC3 binding, luminescence; TACC3 fragment carries E629A point mutation;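 active means mean inhibition of replicates at least 50% and at least half of replicates each reaching 50%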;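 further: 0% = complete ARNT plus TACC3 wells and 100% = ARNT alone without TACC3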
NSD2 HMT inh: inhibitors of human histone methyltransferase NSD2; O96028; NSD2 peptide methylation, AlphaScreen, 120 min; inhibition, % at 12.5 µM; hit rate 0.54% among 310,000; in the data active means inhibition above about 50%
PfHsp90 yeast 2: inhibits growth of yeast expressing Plasmodium falciparum Hsp90. S. cerevisiae expressing PfHsp90, BacTiter-Glo ATP, 48 h; yeast lacking PDR1 and PDR3 efflux regulators. inhibition, % at 9.4 µM. hit rate 0.32% among 310,000;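 active means every replicate shows inhibition above about 80%, whatever the replicate mean, limit read from the data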;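 further: 0% = DMSO neutral controls and 100% = 20 µM radicicol positive controls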
Starred values were filed as active, the others as inactive; · = no result given. Compounds with a hit are over-represented: about 2.1% of the library has one in this group of screens.

SMILES	CASP6 VEID inh	SIRT5 inh	ARNT TACC3 PPI	NSD2 HMT inh	PfHsp90 yeast 2
C[C@@H]1CN([C@@H](C)CO)C(=O)c2cccc(NS(=O)(=O)c3cn(C)cn3)c2O[C@H]1CN(C)Cc1ccncc1	-1	-5	1	·	·
O=C(O)C1Cc2ccccc2CN1S(=O)(=O)/C=C/c1ccccc1 (centres undefined)	4	-5	46*	0	-12
O=C(C[C@@H]1C[C@H]2c3cc(NC(=O)Nc4ccccc4F)ccc3O[C@H]2[C@H](CO)O1)NC1CCCC1	99*	0	-12	·	·
Cc1ccc(S(=O)(=O)Nc2ccc3c(c2)C(=O)N([C@@H](C)CO)C[C@H](C)[C@H](CN(C)S(=O)(=O)c2cccs2)OCCCC[C@@H](C)O3)cc1	-1	18*	8	·	·
CC=Cc1ccc2n(c1=O)C[C@@H]1[C@@H](CO)[C@H](C(=O)NCCC)[C@H]2N1C(=O)C1CCCC1 (mixture of isomers)	2	-19	-14	·	·
Cc1cc(OCc2nnc(SC(C)C(=O)O)n2Cc2ccccc2)ccc1Cl (centres undefined)	·	24*	·	-3	-8
O=C(/C=C/c1ccc(Cl)cc1)Nc1nccs1	64*	-2	1	16	-10
CC(=O)/C(=N/Nc1ccc(C)cc1)Sc1nnc(CCc2ccccc2)n1-c1ccccc1	-1	-4	·	14	-23
Cc1noc(C)c1NC(=O)Nc1ccc2c(c1)CC(=O)N([C@@H](C)CO)C[C@@H](C)[C@H](CN(C)S(=O)(=O)c1ccccc1)O2	-3	4	·	·	·
Cc1ccc2c(c1)CCO[C@]21O[C@H](CCO)C[C@H](O)[C@H]1O	1	-2	·	·	·
O=S(=O)(c1ccc(F)cc1)N1CCCCN2[C@H](CO)[C@H](c3ccc(C#CC4CCCC4)cc3)[C@H]2C1	1	22*	24	·	·
COc1cccc(S(=O)(=O)Nc2ccc3c(c2)[C@H]2C[C@@H](CC(=O)NC4CCCCC4)O[C@H](CO)[C@H]2O3)c1	64*	3	-11	·	·
CCOc1ccccc1/C=N/Nc1nc(C)cc(=O)[nH]1	·	·	7	0	-14
CSCCC(NS(=O)(=O)c1ccc2c(c1)Cc1cc(S(=O)(=O)NC(CCSC)C(=O)O)ccc1-2)C(=O)O (centres undefined)	4	6	6	3	10
COc1ccc(N=C(N)SCc2ccccn2)cc1	·	·	55*	2	-6
C[C@@H]1CN([C@H](C)CO)C(=O)c2ccccc2-c2ccccc2CO[C@@H]1CN(C)Cc1cccc(C(F)(F)F)c1	-1	5	·	·	·
C[C@@H]1CCCCO[C@H](CN(C)S(C)(=O)=O)[C@H](C)CN([C@@H](C)CO)C(=O)c2cc(NC(=O)c3ccncc3)ccc2O1	0	5	1	·	·
Cc1cc2c(cc1C)CSC(c1c(O)ccc3ccccc13)SC2	·	·	-2	6	100*
O=C1CN(S(=O)(=O)Cc2ccccc2)C[C@@H]2[C@@H](c3ccc(C#Cc4cccnc4)cc3)[C@@H](CO)N12	0	6	·	·	·
CN(C)Cc1cn(CC[C@@H]2CC[C@H](N)[C@H](CO)O2)nn1	0	21*	-8	·	·
COc1cc2[nH]c(=S)nc(NCCCOC(C)C)c2cc1OC	·	·	55*	1	-152
O=C(NCCc1ccc(Cl)cc1)C1CCC(=O)N(C2CCCCCC2)C1 (centres undefined)	29	25*	-1	-4	29
CCNC(=O)C[C@H]1CC[C@H]2[C@H](COc3ccc(NC(=O)c4ccccc4Cl)cc3C(=O)N2C)O1	·	·	-1	·	·
COc1ccc(CNc2nc(=S)[nH]c3cc(OC)c(OC)cc23)cc1	1	-2	51*	11	-9
CCOC(=O)c1c(C)oc2c1c(C=NCCO)c(O)c1ccccc12	8	-2	30	101*	-16
SMILES	CASP6 VEID inh	SIRT5 inh	ARNT TACC3 PPI	NSD2 HMT inh	PfHsp90 yeast 2
CCCC(=O)Nc1ccc2c(c1)OC[C@H](C)N(Cc1nccs1)C[C@@H](C)[C@@H](OC)CN(C)C2=O	-1	-2	-5	·	·
CC(C(=O)NCc1cccs1)N1C(=O)c2ccccc2C1=O (centres undefined)	-3	19*	-5	1	-38
CCn1c(C)nc2cc(C(=O)N/N=C/c3ccc(O)c(O)c3O)ccc21	6	6	·	45	-4
COCC(=O)N1C[C@H](C)[C@@H](OC)CN(C)C(=O)c2ccc(NC(=O)c3ccc(F)cc3)cc2OC[C@@H]1C	1	2	·	·	·
S=c1[nH]ncn1/N=C/c1ccco1	-4	·	·	4	·
C[C@@H]1CN([C@@H](C)CO)C(=O)c2cccc(NC(=O)C3CCCCC3)c2O[C@@H]1CN(C)CC1CC1	-1	13	-3	·	·
